Screening data as filed in PubChem.
Hits are enriched below; roughly 3% of the tested compounds scored in any of these assays.
NALP3 yeast inh = inhibitors of NALP3 inflammasome in yeast | Yeast reconstituted NLRP3/ASC/caspase-1, beta-gal luminescence, 24 h | inhibition, % at 10 µM | hit rate 0.39% among 330,000 | AID 2825;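 active = inhibition of 50% or more; inactive = inhibition below 50%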
SUMO Mot1 rescue = inhibitors of SUMOylation pathway: yeast Mot1-301 growth rescue; S. cerevisiae Mot1-301 growth rescue, ATP luminescence, 38.5C; percent above DMSO median, 100 means doubled; growth rescue, % at 18.8 µM; hit rate 1% among 320,000;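 active = every valid replicate shows activation above 250% relative to neutral control wells; inactive = the rest, any valid replicate at or below 250%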
NALP1 inh = NALP1 inhibition; S. cerevisiae NALP1/ASC/caspase-1 growth, X-gal OD620, 72 h; inhibition, % at 10 µM; hit rate 0.61% among 280,000; AID 2071; in the data active = inhibition mostly above about 24%, no sharp cut-off; inactive = mostly below about 32%
A1 inh = inhibitors of the anti-apoptotic protein A1, read as caspase activation | AID 2462 | caspase activation, % (test concentration not listed) | hit rate 0.066% among 330,000 | MEF A1-2A-BIM cells, Caspase-Glo 3/7 luminescence, 3 h; percent of clofoctol response, vehicle zero;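 active = over half of replicate activation scores above 10%, or exactly half above 10 with the replicate mean above 10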
CHT inh = inhibits the human high affinity choline transporter. Q9GZV3. CHT-expressing cells, membrane potential dye, choline response; active compounds read low. B-score at 10 µM. hit rate 0.86% among 310,000;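 active = B-score over 3 SD under the library average, and starting fluorescence ratio not unusually high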;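 also: choline stimulus applied at its EC90 after an EC20 pre-addition; B-score computed on integrated fluorescence ratio after choline addition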
Target sequence (Q9GZV3 whole entry, looked up): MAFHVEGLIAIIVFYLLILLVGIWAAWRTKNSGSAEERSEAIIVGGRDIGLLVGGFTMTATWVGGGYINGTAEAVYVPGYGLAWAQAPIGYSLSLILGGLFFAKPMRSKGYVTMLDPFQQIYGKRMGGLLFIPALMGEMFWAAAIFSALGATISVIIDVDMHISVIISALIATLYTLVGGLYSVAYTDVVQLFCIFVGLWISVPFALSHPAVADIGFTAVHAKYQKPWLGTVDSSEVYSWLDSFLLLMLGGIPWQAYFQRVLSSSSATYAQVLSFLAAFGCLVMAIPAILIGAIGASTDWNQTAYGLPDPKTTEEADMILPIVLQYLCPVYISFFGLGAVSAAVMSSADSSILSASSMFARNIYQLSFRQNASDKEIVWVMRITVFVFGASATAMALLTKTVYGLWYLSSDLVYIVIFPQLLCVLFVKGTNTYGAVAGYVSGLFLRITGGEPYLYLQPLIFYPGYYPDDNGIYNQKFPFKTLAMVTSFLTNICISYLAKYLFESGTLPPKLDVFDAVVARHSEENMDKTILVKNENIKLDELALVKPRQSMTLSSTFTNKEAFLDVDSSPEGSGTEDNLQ
CHT allo act = allosteric activators of human choline transporter CHT; Q9GZV3; CHT-expressing cells, membrane potential dye, choline EC20; active compounds read high; LV-AA mutant CHT in HEK293 cells; B-score at 10 µM; hit rate 0.49% among 310,000; AID 488977;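 active = initial fluorescence not abnormally high and integrated response B-score, plate-corrected, over 3 SD above library mean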
Mot1 SUMO dose = SUMO pathway inhibitors in yeast Mot1-301 growth. growth activity, percent, % at 42 µM. shares compounds with SUMO Mot1 rescue. 2,300 tested, under 10 active. S. cerevisiae Mot1-301 galactose growth, ATP luminescence, 24 h; -100 = growth of slx-deleted rescue strain;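 active = Signal drops as the depositor expects, and the fitted half-maximal dose is no more than ten times the top valid tested dose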;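 also: more negative values mean stronger growth rescue toward the control strain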
A number is an active result; i = inactive; nt = not tested or not shown; + = active, no number; ! = repeats disagree.

SMILES	NALP3 yeast inh	SUMO Mot1 rescue	NALP1 inh	A1 inh	CHT inh	CHT allo act	Mot1 SUMO dose
Cc1ccn2cc(-c3cnoc3C)nc2c1	i	692	i	i	i	i	i
COc1ccc(CCNC(=O)CC2C(=O)NCCN2CC(C)(C)C)cc1 (centres undefined)	i	770	i	i	i	i	i
CCCCn1c(=O)[nH]c(=O)c2c1nc(CN1C(=O)c3ccccc3S1(=O)=O)n2CCC	i	i	i	i	i	i	nt
CS(=O)(=O)N(CC(=O)O)Cc1cccc(CN(CC(=O)O)S(C)(=O)=O)c1	i	i	i	i	i	i	nt
Cc1csc(=O)n1CCC(=O)OCC(=O)NNC(=O)c1ccccc1	i	i	nt	i	i	i	nt
COc1ccc(Cl)cc1C(=O)NCCc1ccc(S(=O)(=O)NC(=O)NC2CCCCC2)cc1	nt	390!	i	i	i	i	i
CCN(CC)c1ccc(/C=N/NC(=O)OC(C)(C)C)cc1	i	568	i	i	i	i	i
C=CCNc1nc(C(=O)OCC(=O)Nc2c(Cl)cccc2C(F)(F)F)cs1	i	i	nt	i	i	i	nt
Cc1nc(=S)c2ccccc2[nH]1	i	i	i	i	i	i	nt
COc1ccccc1CCNC(=O)CNC(=O)Cc1cccc2ccccc12	i	i	i	i	i	i	nt
O=C(COC(=O)COc1ccccc1)Nc1ncc(Cl)cc1Cl	i	i	nt	i	nt	nt	nt
O=C(CCNC(=O)c1ccc(Br)cc1)NNC(=O)c1ccccc1O	i	i	nt	i	i	i	nt
COc1ccc(NC(=O)CSCC(=O)N(C)CC(=O)Nc2cccc3ccccc23)cc1	i	i	nt	i	i	i	nt
O=C1c2ccccc2S(=O)(=O)N1Cc1cc(=O)n2ccsc2n1	i	383.4	i	i	i	i	i
COCCn1c(-c2ccc(Cl)cc2)cnc1SCC(=O)NCCc1ccc(OC)c(OC)c1	i	473	i	i	i	i	i
N#Cc1c(-c2ccco2)cc(-c2cccnc2)nc1N	i	675	i	i	i	i	i
Cc1ccc(S(=O)(=O)N[C@@H](Cc2ccccc2)C(=O)CCl)cc1	i	608	i	i	i	i	i
O=c1oc2ccccc2n1Cc1cccc(C(F)(F)F)c1	i	i	nt	i	i	i	nt
O=C(c1cc(-c2ccccn2)nc2ccc(Cl)cc12)N1CCN(CCc2ccccc2)CC1	i	nt	i	i	i	i	nt
COC(=O)Nc1ccc(S(=O)(=O)N2CCCC(C(=O)NC3CCS(=O)(=O)C3)C2)cc1 (centres undefined)	i	387	i	i	i	i	i
COc1ccc(N(CC(=O)NCc2ccc(C)cc2)S(=O)(=O)c2c(C)nn(C)c2C)cc1	i	585	i	i	i	i	i
CCCOc1ccc([N+](=O)[O-])c(N)c1	i	788	i	i	i	i	i
CCCCOc1ccc(CSC(=N)N)cc1Cl	i	467.4	i	i	i	i	i
CC(C)CC(c1nnnn1C1CCCCC1)N1CCN(C(=O)c2ccco2)CC1 (centres undefined)	i	706	i	i	i	i	i
COc1cc(-c2nc3ccccc3s2)ccc1O	i	i	i	i	i	i	nt
SMILES	NALP3 yeast inh	SUMO Mot1 rescue	NALP1 inh	A1 inh	CHT inh	CHT allo act	Mot1 SUMO dose
O=C(Nc1cccc(N=Cc2cc(Br)cc(Br)c2O)c1)c1ccco1	nt	765.7	65.3	i	i	i	i
O=C(Nc1ccc([N+](=O)[O-])cc1)C1CC1(c1ccccc1)c1ccccc1 (centres undefined)	i	i	i	i	i	i	nt
Cc1nnc(SCC(=O)NC(C)(C)C)n1NCc1ccc(Cl)cc1	i	785	i	i	i	i	i
COc1ccc2nc(SCC(=O)N(C)CC(=O)Nc3ccc(F)cc3)[nH]c2c1	i	558	nt	i	i	i	i
CCn1c(SCC(=O)N2CCCc3ccccc32)nc2cccnc21	i	i	i	i	i	i	nt
CCCn1c(N)c(C(=O)CSc2nnc(-c3cccs3)n2C2CC2)c(=O)[nH]c1=O	i	nt	nt	nt	nt	nt	nt
O=C(N/C(=C\c1ccc(Br)cc1)C(=O)N1CCOCC1)c1ccc([N+](=O)[O-])cc1	i	i	i	i	i	i	nt
C=C1C(=O)O[C@H]2C[C@]3(C)C([C@@H](OC(=O)/C(C)=C/C)[C@H]12)[C@](C)(O)CC[C@H]3O (some centres undefined)	i	i	i	i	i	i	nt
CC1CCCC(C)N1c1ccc(S(=O)(=O)N2CCOCC2)cc1Cl (centres undefined)	i	i	i	i	i	i	nt
